# In PubChem BioAssay (NCATS):
# Several values for one entry are separate records, joined by “and”; a condition that tells them apart may be missing. Identical values can stand only once. Results filed as inconclusive are left out. Activity calls are given as the source filed them. The call rests on the fitted dose curve.
# Test: Primary qHTS to identify inhibitors of SARS-CoV-2 cell entry (AID 1645846); further: nearly all actives have a fitted effect of over 45% in size
# Conditions: SARS-CoV-2 pseudovirus cell entry assay, luminescence; activity change, negative = inhibition: at 57.1 µM (top of the series) unless noted; series mostly up to 57.1 µM
# Description: Assay Provider: Wei Zheng, Ph.D.
# National Center for Advancing Translational Sciences, National Institute of Health, Rockville, MD.
# SARS-CoV-2 spike protein, within the viral envelope, mediates viral attachment and infection of host cells. The SARS-CoV-2 spike protein specifically binds to the host receptor ACE2 (Angiotensin-converting enzyme 2). This interaction promotes endocytosis of the viral particle, additional events lead to viral-host cell membrane fusion and release of the viral contents, allowing viral replication.
# While SARS-CoV-2 requires BSL-3 facilities for live virus work, pseudotyped partices (PP) that incorporate SARS-CoV-2 spike proteins without replication elements could facilitate studies on viral entry mechanisms in a BSL-2 setting. This PP cell entry assay could also enable screening of small molecule compound libraries in BSL-2 setting to identify inhibitors of SARS-CoV-2 cell entry.
# PROTOCOL TABLE (format as described by Inglese J, Shamu CE and Guy RK. 2007)
# SEQUENCE No. (e.g., 1, 2, 3, etc.); […] (e.g., Cells, Incubation, Reagent, etc.); VALUE and DESCRIPTION.
# 1. Cells. Seed 1500 HEK293-ACE2 cells (Expi293F with stable expression of human ACE2) in 2 uL/well media (DMEM, 10% FBS, 1x L-glutamine, 1x Pen/Strep, 1 ug/ml puromycin) in white 1536-well assay plates (Greiner #782073).
# 2. Incubation. Incubate at 37C with 5% CO2 overnight (~16 h).
# 3. Compounds. Dispense 23 nL/well compounds in DMSO via pin transfer.
# 4. Incubation. Incubate for 1 hr at 37C 5% CO2.
# 5. Reagent. Dispense 2 uL/well of SARS-CoV-2-S pseudotyped particles. [a] PPs are produced with murine leukemia virus pseudotyping. [b] SARS-CoV-2-S is Wuhan-Hu-1 sequence (BEI #NR-52420) with C-terminal 19 amino acid truncation.
# 6. Centrifuge. […]
# 7. Incubation. Incubate at for 48 hr at 37C 5% CO2
# 8. Centrifuge. Remove supernatant with gentle centrifugation using a Blue Washer (BlueCat Bio).
# 9. Reagent. Dispense 4 uL/well of Bright-Glo Luciferase detection reagent (Promega #E2620).
# 10. Incubation. Incubate for 5 min at room temperature.
# 11. Detection. Read luminescence signal (Viewlux plate reader, PerkinElmer). Data was normalized with wells containing SARS-CoV-2-S PP as 100%, and wells containing bald PP (no fusion protein) as 0%.
# Potency means the concentration at half of the fitted maximal effect.
Structure (SMILES),Potency,"activity change, negative = inhibition",outcome
COc1c(C)c2c(c(O)c1C/C=C(\C)CCC(=O)O)C(=O)OC2,1 µM (active),–,–
CNCC(O)c1ccc(O)cc1 (stereo not given),–,-17.4%,–
C[C@@H]1O[C@@H](O[C@H]2C[C@@H](O)[C@]3(CO)[C@H]4[C@H](O)C[C@]5(C)[C@@H](C6=CC(=O)OC6)CC[C@]5(O)[C@@H]4CC[C@]3(O)C2)[C@H](O)[C@H](O)[C@H]1O,–,-97.3% and -94.1%,–
CCN(CCO)CCCC(C)Nc1ccnc2cc(Cl)ccc12 (stereo not given),–,-16.5% [at 5.25 µM],inactive [at 5.25 µM]
O=C(O)COCCN1CCN(C(c2ccccc2)c2ccc(Cl)cc2)CC1 (stereo not given),–,-14.4%,–
CC1Cc2ccccc2N1NC(=O)c1ccc(Cl)c(S(N)(=O)=O)c1 (stereo not given),inactive,3.64%,–
Nc1nc(F)nc2c1ncn2[C@@H]1O[C@H](CO)[C@@H](O)[C@@H]1O,–,3.89% and -17.8%,–
O=C1c2c(O)ccc(O)c2C(=O)c2c(NCCNCCO)ccc(NCCNCCO)c21,–,-94.5% and -97.6%,–
Cc1cn([C@H]2C[C@H](N=[N+]=[N-])[C@@H](CO)O2)c(=O)[nH]c1=O,1 µM (active),–,–
C[C@H]1O[C@H](O[C@H]2[C@H](O)[C@@H](O)[C@@H](O[C@H]3[C@H](O)[C@@H](O)[C@H](O)O[C@@H]3CO)O[C@@H]2CO)[C@H](O)[C@@H](O)[C@@H]1N[C@H]1C=C(CO)[C@@H](O)[C@H](O)[C@H]1O,inactive,–,–
CS(=O)(=O)OCCCCOS(C)(=O)=O,inactive,-16.9%,–
CC(N)C12CC3CC(CC(C3)C1)C2 (stereo not given),–,-7.42%,–
C[n+]1ccccc1/C=N/O,inactive,–,–
NCC(CC(=O)O)c1ccc(Cl)cc1 (stereo not given),–,0.754% [at 0.702 µM],–
O=C(OC1C[C@H]2CC[C@@H](C1)[N+]21CCCC1)C(O)(c1ccccc1)c1ccccc1 (stereo not given in full),–,-4.34%,–
O=C(c1ccc(OCCN2CCCCC2)cc1)c1c(-c2ccc(O)cc2)sc2cc(O)ccc12,31.6 µM (active),–,–
NS(=O)(=O)Cc1noc2ccccc12,inactive,–,–

Structure (SMILES),Potency,"activity change, negative = inhibition",outcome
CC(S)C(=O)NCC(=O)O (stereo not given),inactive,-22.2%,–
CC1=NS(=O)(=O)c2cc(Cl)ccc2N1,inactive,–,–
N[C@@H]1C[C@H]1c1ccccc1,inactive,-29.3%,–
O=c1c(O)c(-c2ccc(O)c(O)c2)oc2cc(O)cc(O)c12,inactive,-12.3%,–
N=C(N)c1ccc(OCCCCCOc2ccc(C(=N)N)cc2)cc1,15.8 µM (active),–,–
Cn1ccc2cc3c(cc21)CCN3C(=O)Nc1cccnc1,–,-18.3%,–
CNC(=O)c1ccc(N2C(=S)N(c3ccc(C#N)c(C(F)(F)F)c3)C(=O)C23CCC3)cc1F,–,-17.3%,–
NCCCC(O)(P(=O)(O)O)P(=O)(O)O,–,-4.6% and -17.5%,–
NS(=O)(=O)c1cc2c(cc1C(F)(F)F)NCNS2(=O)=O,inactive,–,–
C[C@@H](O)[C@H]1C(=O)N2C(C(=O)O)=C(S[C@@H]3CN[C@H](CNS(N)(=O)=O)C3)[C@H](C)[C@H]12,–,-25.7%,–
Cc1ccc(S(=O)(=O)NC(=O)NN2CC3CCCC3C2)cc1 (stereo not given),inactive,–,–
COC(=O)[C@@H]1CC2=CC(=O)CC[C@]2(C)[C@@]23O[C@@H]2C[C@@]2(C)[C@@H](CC[C@@]24CCC(=O)O4)[C@H]13,inactive,-17.3%,–
Cc1ccc(-c2cc(C(F)(F)F)nn2-c2ccc(S(N)(=O)=O)cc2)cc1,–,-19.2%,–
COc1cc2c(cc1OC)[C@@H]1CC(=O)[C@@H](CC(C)C)CN1CC2,inactive,–,–
O=C(O)C(=O)c1cn(Cc2ccccc2)c2ccc(-c3ccc(OC(F)(F)F)cc3)cc12,–,-24.2%,–
N=c1nc(N2CCCCC2)cc(N)n1O,–,-11.3%,–
